Data reported in PubChem BioAssay (NCATS).
Results filed as inconclusive are left out. Active and inactive are the calls of the source. The call rests on the fitted dose curve; in most records, active means well fitted inhibition curve with a large enough effect; inconclusive means small, poorly fitted or top-dose-only effect; inactive means flat fitted curve, though single readings scatter.

Target: DNA repair nuclease/redox regulator APEX1 (Homo sapiens) (UniProt P27695)
Assay: qHTS Validation Assay for Inhibitors of the Human Apurinic/apyrimidinic Endonuclease 1 (APE1) (AID 1705;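 on activity change, negative = inhibition: TAMRA fluorescence gain over two minutes as APE1 cuts a quenched THF abasic duplex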)
Conditions: purified APE1 endonuclease activity, fluorescence, titration; series mostly up to 57.1 µM; activity change, negative = inhibition: at the top concentration
From the text: Assay Provider: David M. Wilson, III, National Institute on Aging, NIH
Screening Center PI: Austin, C.P.
Screening Center: NIH Chemical Genomics Center [NCGC]
The apurinic/apyrimidinic endonuclease APE1 is the primary mammalian enzyme responsible for the removal of abasic (or AP) sites in DNA and functions centrally in the base excision DNA repair (BER) pathway. […] Thus, targeting APE1 could improve the efficacy of current treatment paradigms by promoting selective sensitization or protection of diseased and normal cells, respectively.
Inhibition of APE1 activity was screened by utilizing double-stranded short substrate containing tetrahydrofuran (THF) abasic site labeled with rhodamine-type fluorophore (TAMRA) at the 5'-end and with non-fluorescent Black Hole Quencher-2 (BHQ-2) at the opposing 3'-end. An increase in the fluorescence intensity due to incision of the abasic site by APE1 was used to measure the enzyme activity.
1. Substrate: 50 nM final concentration of TAMRA/BHQ-2 substrate dispensed throughout the plate.
2. Enzyme: […] nM APE1 final concentration in columns 1, 2, 5-48. Column 1 is neutral (100% activity)
3. Control: Pintool transfer of control inhibitor NSC-13755 to column 2 of all assay plates. Two-fold, 16 pt dilution in duplicate to produce final concentrations in the […] uM - […] nM range.
3. Buffer columns in columns 3 and 4 were used as negative control (no enzyme).
Three uL of enzyme were dispensed to 1536-well Greiner black solid bottom plates. Compounds (23 nL) were transferred via Kalypsys pintool. The plates were incubated for 15 min at room temperature, and then 1 uL of substrate solution was added to start the reaction. The plates were immediately transferred into ViewLux High-throughput CCD imager (Perkin-Elmer) in order to measure the reaction progress in kinetic mode (three reads every 60 seconds) using 525 nm excitation and 598 nm emission fluorescence protocol. The fluorescence intensity difference between the third and the first time points was used to compute reaction progress.
On the % scale 0 is the no-effect control and ±100 the full control effect; potency means the concentration at half of the fitted maximal effect.

Chain of DNA repair nuclease/redox regulator APEX1 (Homo sapiens) (P27695 whole entry, looked up): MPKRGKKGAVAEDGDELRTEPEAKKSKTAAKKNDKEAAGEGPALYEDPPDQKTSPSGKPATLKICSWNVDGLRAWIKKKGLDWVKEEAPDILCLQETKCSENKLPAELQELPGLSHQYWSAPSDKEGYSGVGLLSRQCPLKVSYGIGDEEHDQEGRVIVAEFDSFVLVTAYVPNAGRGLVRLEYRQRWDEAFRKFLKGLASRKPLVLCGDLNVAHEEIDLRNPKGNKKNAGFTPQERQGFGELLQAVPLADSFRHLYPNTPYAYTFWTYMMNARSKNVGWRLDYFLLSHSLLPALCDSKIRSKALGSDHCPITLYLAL

| SMILES | activity change, negative = inhibition | Potency |
| --- | --- | --- |
| COc1cc(CC(C)N)c(OC)cc1I (stereo not given) | 4.5% (inactive) | – |
| NC(CCCCCP(=O)(O)O)C(=O)O (stereo not given) | 3.95% (inactive) | – |
| NC(N)=Nc1ccc2[nH]c3c(c2c1)C[C@@]1(O)[C@H]2Cc4ccc(O)c5c4[C@@]1(CCN2CC1CC1)[C@H]3O5 | -3.94% (inactive) | – |
| CN1CCC(c2c[nH]c3ccc(O)cc23)CC1 | 1.18% (inactive) | – |
| CN1CCc2cccc(Cl)c2CC1 | 2.97% (inactive) | – |
| CN1C2CCC1CC(OC(c1ccccc1)c1ccccc1N)C2 (stereo not given) | 2.29% (inactive) | – |
| CCCN1CCCC2Cc3[nH]ncc3CC21 (stereo not given) | 14% (inactive) | – |
| CC(N)Cc1c[nH]c2ccc(O)cc12 (stereo not given) | 2.63% (inactive) | – |
| C[N+]1(C)CCC(OC(=O)C(c2ccccc2)c2ccccc2)CC1 | -0.807% (inactive) | – |
| C[C@@H]1O[C@H](C[N+](C)(C)C)CS1 | -3.38% (inactive) | – |
| N[C@@]1(C(=O)O)CC[C@@H](C(=O)O)C1 | -2.4% (inactive) | – |
| COc1ccc2c(c1OC)C(=O)OC2C1c2cc3c(cc2CCN1C)OCO3 (stereo not given) | 4.85% (inactive) | – |
| CCCN(CCC)[C@@H]1CCc2cccc(O)c2C1 | 2.34% (inactive) | – |
| NC(C(=O)O)c1cc(=O)[nH]o1 (stereo not given) | -7.49% (inactive) | – |
| CP(=O)(O)C1=CCNCC1 | -0.162% (inactive) | – |
| Clc1cc(I)cc(Cl)c1NC1=NCCN1 | 10.3% (inactive) | – |
| NCCc1ccc(S(=O)(=O)F)cc1 | 2.83% (inactive) | – |
| Cc1sc2ccccc2c1CC1=NCCN1 | -8.96% (inactive) | – |
| C[N+](C)(C)CCOC(=O)CBr | 7.48% (inactive) | – |
| C/C(O)=C(\C#N)C(=O)Nc1cc(Br)ccc1Br | 3.88% (inactive) | – |

| SMILES | activity change, negative = inhibition | Potency |
| --- | --- | --- |
| Cc1o[nH]c(=O)c1CC(N)C(=O)O (stereo not given) | -1.59% (inactive) | – |
| C[Se]C[C@H](N)C(=O)O | 2.09% (inactive) | – |
| C[N+]1(C)CCN(c2ccccc2)CC1 | -4.66% (inactive) | – |
| COc1ccc2[nH]c3c(c2c1)CCNC3 | -0.916% (inactive) | – |
| CC(Cc1ccc(OCC(=O)O)cc1)NCC(O)c1cccc(Cl)c1 (stereo not given) | -9.61% (inactive) | – |
| CC(C)NP(=O)(NC(C)C)OP(=O)(NC(C)C)NC(C)C | -4.19% (inactive) | – |
| CCCN(CCC)C1CCc2cccc(O)c2C1 (stereo not given) | -0.618% (inactive) | – |
| CCCn1c(=O)c2[nH]c(C3CCCC3)nc2n(CCCOC(=O)c2ccc(S(=O)(=O)F)cc2)c1=O | -1.36% (inactive) | – |
| CC(C)(C)c1o[nH]c(=O)c1CC(N)C(=O)O (stereo not given) | -1.27% (inactive) | – |
| Cc1c2ccncc2c(C)c2c1[nH]c1ccccc12 | – | 3160 nM (active) |
| CCN(CCCl)Cc1ccccc1Br | 8.78% (inactive) | – |
| NC(=O)c1cc(N2CC2)c([N+](=O)[O-])cc1[N+](=O)[O-] | -5.42% (inactive) | – |
| CN(C(=O)Cc1ccc(Cl)c(Cl)c1)C(CN1CCCC1)c1cccc(OCC(=O)O)c1 (stereo not given) | -0.795% (inactive) | – |
| C[C@]12Cc3cn4c(nc3C=C1CCC1C2CC[C@@]2(C)[C@H]1CC[C@@]2(O)C#N)nc1ccccc14 (stereo not given in full) | -9.97% (inactive) | – |
| CN(N=O)c1ccc(O)c(O)c1 | – | 501 nM (active) |
| C=CCN1CC[C@]23c4c5ccc(O)c4O[C@@H]2/C(=N/N=C2\CC[C@@]4(O)C6Cc7ccc(O)c8c7[C@@]4(CCN6CC=C)[C@@H]2O8)CC[C@@]3(O)C1C5 | 7.18% (inactive) | – |
| CC(N)c1cccc(Cl)c1Cl (stereo not given) | -7.14% (inactive) | – |
| COc1ccc(OC)c(C(O)C(C)N)c1 (stereo not given) | -2.08% (inactive) | – |
| CCCN1CC[C@@H]2c3cc(O)ccc3CC[C@@H]21 | -8.74% (inactive) | – |
| COc1ccc2[nH]cc(CCN)c2c1 | -1.74% (inactive) | – |
